Bioassay records from PubChem BioAssay.
Cruzain inh Det: inhibitors of Trypanosoma cruzi cruzain with detergent. hit rate 0.43% among 200,000. Potency, µM, without a hit: max response, negative = inhibition, usual class: inhibitors. purified cruzain, Z-FR-AMC fluorescence, 0.01% Triton. AID 1478;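 further: plate controls were neutral wells for no effect and buffer without enzyme for full effect; nearly all actives have a fitted effect of over 40% in size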
Target sequence (P25779 123-467 limits assumed): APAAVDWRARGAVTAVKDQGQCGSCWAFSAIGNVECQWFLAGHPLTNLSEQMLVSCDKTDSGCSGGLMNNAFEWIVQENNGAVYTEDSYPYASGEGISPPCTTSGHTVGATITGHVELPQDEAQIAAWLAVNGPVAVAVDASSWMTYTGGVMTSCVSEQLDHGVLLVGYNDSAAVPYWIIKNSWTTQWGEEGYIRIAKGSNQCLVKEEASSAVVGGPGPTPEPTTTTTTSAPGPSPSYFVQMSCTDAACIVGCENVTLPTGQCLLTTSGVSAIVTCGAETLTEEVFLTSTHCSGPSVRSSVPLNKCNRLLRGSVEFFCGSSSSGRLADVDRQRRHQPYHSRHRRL
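Purified cruzain (1.5 nM final) was preincubated with compounds for 15 min at room temperature in 100 mM sodium acetate pH 5.5, 5 mM DTT, 0.01% Triton X-100. Reaction started with 2 uM Z-FR-AMC; AMC fluorescence change over 60 s gave activity.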
Cruzain noTriton: cruzain (T. cruzi) inhibition without detergent; Potency, µM, for the others: max response, negative = inhibition, usual class: inhibitors; AID 1476; purified cruzain, Z-FR-AMC fluorescence, no detergent; hit rate 2.3% among 200,000;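 further: plate controls were enzyme without inhibitor for no effect and buffer without enzyme for full effect; nearly all actives have a fitted effect of over 40% in size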
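Purified cruzain at 1.5 nM, pre-incubated 15 min with compound at room temperature in 100 mM sodium acetate pH 5.5, 5 mM DTT, 0.00005% Triton X-100. Reaction started with 2 uM Z-FR-AMC; AMC fluorescence increase over 60 s gives rate.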
NS1 inh: blocks influenza NS1 protein function | Potency, µM (top dose mostly 46.1 µM), for the others: at the highest dose activity, positive = more growth | hit rate 0.4% among 270,000; calls by dose curve; further: actives are rising curves; nearly all actives have a fitted effect of over 50% in size
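In this qHTS, NS1 from influenza A is expressed in budding yeast, where it slows growth. Cells are switched from glucose to 2% galactose medium (pH 6.0, -URA), treated with compound, and growth recovery is read at OD600.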
Numbers without * were called inactive; ? = inconclusive; . = not tested or not shown; [ ] = remark or other dose. The entries come from a sample that favours hits as a whole. Unless noted, the call rests on the fitted dose curve; in most records, active means well fitted curve in the direction sought with a large enough effect; inconclusive means small, poorly fitted or top-dose-only effect, or another doubt; inactive means no such curve, though single readings can be large; an effect the other way counts as inactive or inconclusive. Potency means the concentration at half of the fitted maximal effect.

SMILES | Cruzain inh Det | Cruzain noTriton | NS1 inh
CC(=O)c1cccc(NC(=O)c2cc(-c3ccc(C)cc3)on2)c1 | 1.1% | 25.1µM* | -3.6%
CC(C)(C)c1ccc(C(=O)Nc2ccc(C=C(C#N)C#N)cc2)cc1 | -5.7% | 31.6µM* | -14.9%
CC(C)[C@H](NC(=O)OCc1ccccc1)C(=O)NCc1ccccc1 | -3.2% | -9.7% | 6.2%
COc1cccc(-n2c(SCc3ccccc3C)nc3c([nH]c4ccccc43)c2=O)c1 | 0.0% | 3.98µM* | .
CCc1ccc(NC(=O)Cn2nc(C(F)(F)F)c3c2CCC3)cc1 | -2.7% | -17.5% | 8.3%
CCOC(=O)N1CCN(C(=O)CCSc2ccc(Cl)cc2)CC1 | 0.0% | 3.2% | -0.7%
COc1ccc(N2CCN(Cc3cc(=O)oc4cc(-c5ccccc5)c(O)cc34)CC2)cc1 | -0.4% | ? | 10.4%
CCOC(=O)c1ccc(N=Cc2nc(-c3ccccc3)oc2OC(C)=O)cc1 | 14.1µM* | -27.0% | -4.5%
COc1cc(/C=N/n2c(C)nc3ccccc3c2=O)ccc1O | . | . | 6.3%
COc1ccccc1NS(=O)(=O)c1cccc(C(=O)N/N=C/c2ccc(N3CCOCC3)cc2)c1 | -6.7% | ? | -4.9%
COc1ccc(CCN2CCCn3c2nc2c3c(=O)n(Cc3ccccc3F)c(=O)n2C)cc1OC | -0.5% | ? | -7.4%
COc1ccc(NC(=O)c2c(F)cccc2F)cc1S(=O)(=O)Nc1ccc(Br)cc1 | -2.5% | 15.8µM* | ?
CC1(C)C2CCC1(CS(=O)(=O)NCc1ccc(Cl)cc1Cl)C(=O)C2 (stereo not given) | . | . | -22.4%
COc1ccc(NC(=S)Nc2cc(S(=O)(=O)N3CCCCC3)ccc2OC)cc1 | -9.8% | 2.2% | 10.9%
CCOC(=O)C1=C(C)N(CCCC(=O)O)C(=O)NC1c1ccc(Cl)cc1Cl (stereo not given) | . | . | 5.9%
COc1ccc(N2CCN(C(=O)CCc3ccccc3OC)CC2)cc1 | . | . | -7.6%
Cc1ccc(C)c(CN2C(=O)c3ccccc3S(=O)(=O)c3ccc(C(=O)OCC4CCCO4)cc32)c1 (stereo not given) | -0.6% | -24.6% | .
c1ccc(CNc2oc(-c3ccccc3)nc2-c2cccc3ccccc23)cc1 | -2.1% | 15.8µM* | .
Cc1ccc(NS(=O)(=O)c2cccc(C(=O)N/N=C/c3ccc4c(c3)OCCO4)c2)c(C)c1 | -13.2% | 6.31µM* | 37.4%
O=C(Nc1ccc(CN2CCS(=O)(=O)CC2)cc1)c1ccc(Cl)cc1 | . | . | 5.5%
COCCCNC(=S)NNC(=O)c1cc(C2CC2)nc2ccccc12 | . | . | -0.1%
COc1cccc(-c2nc(-c3ccccc3)[nH]c(=O)c2C#N)c1 | 5.3% | -7.9% | 15.3%
CC1(C)C[C@@H]2C[C@@](C)(CN2C(=O)c2cc(COc3cccc(C(F)(F)F)c3)on2)C1 | . | . | -19.8%
O=C(c1ccco1)N1CCN(S(=O)(=O)c2ccc([N+](=O)[O-])cc2)CC1 | . | . | -5.2%
Cc1ccc2[nH]cc(C(=O)NCc3cccs3)c(=O)c2c1 | -3.1% | -3.4% | 6.5%[9.22 µM]
SMILES | Cruzain inh Det | Cruzain noTriton | NS1 inh
O=C(Nc1ccc(Cl)cc1)[C@@H]1[C@@H]2C(=O)N(c3ccc4ccccc4c3)C(=O)[C@@H]2[C@H]2C=CC=NN21 | -7.2% | 15.8µM* | 1.9%
O=C(OCCN1C(=O)CCC1=O)c1ccc(S(=O)(=O)N2CCCCC2)cc1 | -1.3% | 9.7% | 6.7%
O=[N+]([O-])c1ccc(N2N=C(c3ccco3)CC2c2ccccc2)cc1 (stereo not given) | -6.9% | 12.6µM* | 9.5%
O=c1c2c3c(sc2n(Cc2cc(=O)n4ccccc4n2)c(=O)n1-c1ccccc1)CCC3 | -2.3% | 8.5% | .
COc1cc2c(cc1NC(=O)c1ccc(C)c([N+](=O)[O-])c1)oc1ccccc12 | 3.3% | 25.1µM* | -1.3%
Cn1c(SCC(=O)Nc2cccc(C(=O)O)c2)nnc1-c1cc2cc(Br)ccc2o1 | . | . | -9.5%
CCc1ccc(S(=O)(=O)N(C(C)=O)c2ccc3oc4c(c3c2)CCCC4)cc1 | -4.9% | -8.2% | .
COCCc1nc2ccc(C(=O)N(C)Cc3cccc(-n4cccn4)c3)cc2o1 | . | . | -12.1%
O=C(NC(=S)Nc1ccccc1O)c1ccc(-c2ccc(Cl)cc2)o1 | 5.3% | 15.8µM* | -47.1%
Cc1cccc(/C=N/NC(=O)c2cc(Br)ccc2OCc2ccccc2)n1 | . | . | -15.3%
COC(=O)COc1cccc(NC(=O)c2ccc(Cl)cc2)c1 | . | . | -7.9%
COc1ccccc1NC(=S)N(CCCN(C)C)Cc1cc2cc3c(cc2[nH]c1=O)OCO3 | . | . | -6.8%
COc1cccc(NC(=O)CSc2nc3c(c(-c4ccco4)c2C#N)CCCC3)c1 | 5.9% | 6.31µM* | 18.3%
Cc1ccc(S(=O)(=O)c2nnn3c2nc(NCc2ccc4c(c2)OCO4)c2sccc23)cc1 | -5.9% | 9.3% | .
CCOc1ccc(NC(=O)CCn2c(=S)oc3ccccc32)cc1 | . | . | 5.1%
